The source made the active and inactive calls. Unless noted, how the calls were made is not given here.
What was measured:
[1] = system: XIP peptide (Xip251-270) binding; assay: XIP fragment 251-270 binding compounds – biochemical, small-molecule microarray, fluorescence 635/667 nm, 0.1 µg/mL protein, primary screen (AID 1182); conditions: fluorescent protein binding, 635 nm, higher = more signal, called active from +8 up or from −8 down
XIP peptide (Xip251-270) = assay: compounds binding XIP fragment 251-270 – biochemical, small-molecule microarray, fluorescence 635/667 nm, 0.5 µg/mL protein, primary screen (AID 1183); conditions: fluorescence 635 nm, higher = more signal
[2] = blood-stage malaria parasite viability loss – strain 3D7, DAPI fluorescence, 100 nL, primary screen (AID 1184);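 further: parasites grown inside human red blood cells in medium with human serum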; conditions: P. falciparum 3D7 growth, 3 d, higher = more signal
[3] = target: Homeobox protein Hox-A13 (Mus musculus) (UniProt Q62424); assay: disruptors of Hoxa13 oligonucleotide interaction – biochemical, fluorescence polarization, labeled oligonucleotide, primary screen (AID 1185); conditions: Hoxa13:DNA binding, 15 min, higher = more signal, called active from +8 up or from −8 down
Chain of Homeobox protein Hox-A13 (Mus musculus) (Q62424 whole entry, looked up): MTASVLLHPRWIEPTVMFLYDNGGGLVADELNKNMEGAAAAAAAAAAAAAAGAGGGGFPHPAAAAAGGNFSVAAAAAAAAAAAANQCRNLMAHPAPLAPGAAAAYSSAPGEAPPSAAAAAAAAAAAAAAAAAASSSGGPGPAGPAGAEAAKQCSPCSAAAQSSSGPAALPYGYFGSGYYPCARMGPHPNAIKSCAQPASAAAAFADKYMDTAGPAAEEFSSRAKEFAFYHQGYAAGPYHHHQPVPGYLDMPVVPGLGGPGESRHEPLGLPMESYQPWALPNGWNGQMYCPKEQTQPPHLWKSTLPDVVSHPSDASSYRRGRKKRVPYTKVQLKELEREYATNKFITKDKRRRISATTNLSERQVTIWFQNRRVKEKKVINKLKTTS

[4] = blockers of DNA damage checkpoint Chk1 activation – imaging, HeLa, hydroxyurea, phospho-Chk1 antibody, percent positive cells, primary screen (AID 1186); conditions: hydroxyurea-induced phospho-Chk1 immunofluorescence imaging, higher = more signal
[5] = blockers of DNA damage checkpoint Chk1 activation – imaging, HeLa, hydroxyurea, phospho-Chk1 nuclear intensity, primary screen (AID 1187); conditions: hydroxyurea-induced phospho-Chk1 immunofluorescence imaging, higher = more signal

SMILES | composite z-score [1] | composite z-score (XIP peptide (Xip251-270)) | z-score [2] | z-score [3] | z-score [4] | z-score [5]
[N-]=[N+]=NCc1ccccc1[C@@H]1OC(c2ccc(OCCCO)cc2)=N[C@]1(Cc1ccccc1N=[N+]=[N-])C(=O)N1CCCCC1 | 0.111 (inactive) | 0.724 | -2.16 | -1.44 (inactive) | -0.234 (inactive) | -0.0332 (inactive)
COc1cc(NN2C(C(O)C3CCCCC3)C=CC3C(=O)N(c4ccccc4)C(=O)C32)cc(OC)c1OC (centres undefined) | 1.15 (inactive) | 0.751 | -0.495 | -4.43 (inactive) | 0.0699 (inactive) | -0.253 (inactive)
COCC1C2CC[C@H]3C(OCc4ccc(OC)cc4)OC[C@]4(C)[C@H]3C2=C(CN4C(=O)OC(C)(C)C)[C@H](C)C1COC (some centres undefined) | -0.272 (inactive) | 0.682 | -0.821 | -4.09 (inactive) | -0.615 (inactive) | -0.719 (inactive)
COc1ccc([Si](C)(C)[C@@H]2[C@@H](CCn3cc([C@H](O)c4ccccc4)nn3)O[C@]3(C(=O)N(c4ccccc4)c4ccccc43)[C@H]2C)cc1 | -0.17 (inactive) | 0.559 | -1.73 | -3.01 (inactive) | -0.431 (inactive) | -0.361 (inactive)
COc1cccc(/C=C(\C#N)C(=O)Nc2c(C)n(C)n(-c3ccccc3)c2=O)c1 | 0.0887 (inactive) | 0.438 | 0.393 | -0.75 (inactive) | -0.252 (inactive) | -0.13 (inactive)
CC(C)C(CO)N1C(=O)[C@@H]2[C@H]3C(=O)OCC=C[C@H]3OC23C=CCN(C(C)(C)C)C(=O)[C@@H]13 (some centres undefined) | 0.0887 (inactive) | 0.37 | -0.217 | -4.25 (inactive) | 0.337 (inactive) | -0.418 (inactive)
NC(=O)[C@H]1[C@@H]2C(=O)O[C@@H](c3ccccc3)[C@@H](c3ccccc3)N2[C@@H](c2ccc(O)cc2)[C@]12C(=O)Nc1ccccc12 | -0.367 (inactive) | -0.764 | 0.428 | -5.09 (inactive) | -0.154 (inactive) | -0.112 (inactive)
COCCOC(=O)N1C(=O)[C@@]2(c3cc(C#CCCO)ccc31)[C@H](C(N)=O)[C@H]1C(=O)O[C@H](c3ccccc3)[C@H](c3ccccc3)N1[C@@H]2c1ccc(OCCO)cc1 | 1.56 (inactive) | 0.769 | -0.624 | -1.24 (inactive) | 0.0923 (inactive) | -0.0574 (inactive)
C[C@]1(C(=O)NCC(F)(F)F)c2ccccc2C(=O)N(Cc2ccccc2)[C@H]1c1ccc(CO)cc1 | 0.636 (inactive) | -0.0904 | 0.169 | -4.07 (inactive) | -0.301 (inactive) | -0.232 (inactive)
COc1cc2c(cc1OC)CN(C(=O)[C@@H]1[C@H]3C(=O)O[C@H](c4ccccc4)[C@H](c4ccccc4)N3[C@H](c3ccc(O)cc3)[C@@]13C(=O)Nc1ccc(C#CCCO)cc13)CC2 | 1.33 (inactive) | 0.723 | -1.16 | -2.6 (inactive) | 0.189 (inactive) | 0.28 (inactive)
[N-]=[N+]=NCc1ccccc1[C@H]1OC(c2ccc(OCCCO)cc2)=N[C@@]1(Cc1ccccc1)C(=O)NCCN1CCOCC1 | 0.0723 (inactive) | 0.816 | -2.28 | -0.974 (inactive) | -0.0389 (inactive) | 0.306 (inactive)
COc1ccc([Si](C)(C)[C@H]2[C@H](CCO)O[C@@]3(C(=O)N(Cc4ccc(N5C(=O)c6ccccc6Oc6ccccc65)cc4)c4ccccc43)[C@@H]2C)cc1 | -0.136 (inactive) | 0.0004 | -1.67 | -1.05 (inactive) | -0.557 (inactive) | -0.583 (inactive)
Cc1ccc(S[C@]2(C(=O)NC(C)C)CC(=O)N(Cc3ccccc3Cl)[C@@H]2c2ccc(CO)cc2)cc1 | 0.73 (inactive) | -0.11 | -1.49 | -3.73 (inactive) | -0.0383 (inactive) | -0.0912 (inactive)
COCC(=C=CC[C@H](O)c1cccc(OCCO)c1)C[C@H](O)COCc1ccccc1 | 0.196 (inactive) | -0.524 | -1.88 | -3.95 (inactive) | -0.0978 (inactive) | 0.443 (inactive)
Cc1cccc([C@H]2C[C@H]3C(Br)=C[C@@H]2C(=O)[C@]32CO2)c1 | -0.409 (inactive) | -0.848 | -0.528 | -1.65 (inactive) | 0.139 (inactive) | -0.0027 (inactive)
COCCCNC(=O)[C@@]1(c2ccc([N+](=O)[O-])cc2)CC(=O)N(C(C)C)[C@@H]1c1ccc(CO)cc1 | -1.3 (inactive) | 0.64 | 0.382 | -0.803 (inactive) | 0.0991 (inactive) | 0.621 (inactive)
CN1C(=O)C2C=CC(C(O)c3ccc(I)cc3)N(Nc3ccccc3)C2C1=O (centres undefined) | 0.56 (inactive) | 0.755 | -0.371 | -4.54 (inactive) | 0.178 (inactive) | 0.0306 (inactive)

SMILES | composite z-score [1] | composite z-score (XIP peptide (Xip251-270)) | z-score [2] | z-score [3] | z-score [4] | z-score [5]
COC(=O)[C@@]1(Cc2ccccc2)[C@H]2c3cc(C(=O)N4CCCC4)n(CCSCCO)c3C[C@H]2CN1C(=O)c1ccccc1 | 0.343 (inactive) | 0.752 | -1.7 | -5.06 (inactive) | 1.45 (inactive) | 0.501 (inactive)
CCOC(=O)C1=CC[C@@H](c2ccccc2)N(S(=O)(=O)c2ccc(C)cc2)[C@H]1c1cccc(OC)c1 | -0.285 (inactive) | 0.291 | -2.14 | 0.892 (inactive) | 0.238 (inactive) | -0.67 (inactive)
Cc1ccc([C@H]2C(C(=O)O)=C[C@@H](C(C)(C)C)N2S(=O)(=O)c2ccc(C)cc2)cc1 | 0.629 (inactive) | 0.854 | 1.64 | -4.73 (inactive) | 0.695 (inactive) | 0.255 (inactive)
COCCCNC(=O)[C@@H]1c2ccccc2C(=O)N(C2Cc3ccccc3C2)[C@H]1c1ccc(CO)cc1 | -0.295 (inactive) | 0.583 | -0.804 | -2.44 (inactive) | -0.533 (inactive) | -0.726 (inactive)
O=C(O)[C@H]1C[C@H]2C(=O)N[C@@H](Cc3ccccc3)C(=O)N2[C@H]1c1cccc(OCCO)c1 | -0.0627 (inactive) | 0.152 | -0.74 | -1.74 (inactive) | 0.464 (inactive) | 0.48 (inactive)
COCCOC(=O)N1C(=O)[C@@]2(c3ccccc31)[C@H](c1ccccc1OCCO)N1[C@H](c3ccccc3)[C@H](c3ccccc3)OC(=O)[C@H]1[C@@H]2C(=O)N1CCCCCCC1 | 1.55 (inactive) | 0.846 | -2.01 | 2.31 (inactive) | 0.203 (inactive) | 0.424 (inactive)
CCN(CC)c1ccc(N2CC=CC34O[C@@H]5/C=C\CCC(C)OC(=O)C5[C@H]3C(=O)N(C(C)CO)[C@@H]4C2=O)cc1 (some centres undefined) | -0.187 (inactive) | 0.56 | 0.2 | -5.38 (inactive) | -0.713 (inactive) | -0.257 (inactive)
CCOC(=O)C1=CCN(S(=O)(=O)c2ccc(C)cc2)C1c1ccccc1 (centres undefined) | 0.866 (inactive) | 0.805 | -0.584 | -3.71 (inactive) | 0.607 (inactive) | 0.346 (inactive)
C=C(COC)/C(=C/C[C@H](OC(C)=O)c1cccc(OCCO)c1)c1cnc2ccccc2c1 | 1.46 (inactive) | 0.75 | -2.62 | -5.87 (inactive) | -0.104 (inactive) | 0.276 (inactive)
COc1ccc(C(O)C2C=CC3C(=O)N(c4ccccc4)C(=O)C3N2Nc2ccc(C(C)C)cc2)c2ccccc12 (centres undefined) | 0.886 (inactive) | 0.802 | -0.247 | -0.93 (inactive) | 0.417 (inactive) | 0.0807 (inactive)
COCCOC(=O)N1C(=O)[C@@]2(c3cc(C#CCC(C(=O)OC)C(=O)OC)ccc31)[C@H](C(=O)NC[C@H](O)c1ccccc1)[C@H]1C(=O)O[C@H](c3ccccc3)[C@H](c3ccccc3)N1[C@@H]2c1ccc(OCCO)cc1 | 3.06 (inactive) | 0.64 | -2.28 | -0.301 (inactive) | 0.0558 (inactive) | 0.176 (inactive)
CN(C)CCCNC(=O)[C@@H]1c2ccccc2C(=O)N(C2CCCCC2)[C@H]1c1ccc(CO)cc1 | 2.33 (inactive) | 0.834 | -1.99 | 1.8 (inactive) | 0.208 (inactive) | 0.393 (inactive)
CC(C)CNC(=O)[C@@H]1c2ccccc2C(=O)N(C2CCCCC2)[C@H]1c1ccc(CO)cc1 | 0.737 (inactive) | 0.652 | -0.68 | -2.05 (inactive) | -0.411 (inactive) | -0.339 (inactive)
O=C1O[C@H](c2ccccc2)[C@H](c2ccccc2)N2[C@H]1[C@@H](C(=O)N1CCCCCCC1)[C@]1(C(=O)Nc3ccc(C#CC4(O)CCCCCC4)cc31)[C@H]2c1ccc(O)cc1 | 1.81 (inactive) | 0.466 | -0.372 | 1.68 (inactive) | -0.216 (inactive) | -1.07 (inactive)
O=c1cccc(-c2ccc(F)cc2)o1 | -0.133 (inactive) | 0.472 | 1.07 | -0.287 (inactive) | 0.454 (inactive) | 0.606 (inactive)
COCCOC(=O)N1C(=O)[C@@]2(c3cc(C#CCNC(N)=O)ccc31)[C@H](c1ccc(OCCO)cc1)N1[C@H](c3ccccc3)[C@H](c3ccccc3)OC(=O)[C@H]1[C@@H]2C(N)=O | 0.236 (inactive) | 0.442 | 0.691 | -2.25 (inactive) | 0.139 (inactive) | 0.189 (inactive)
COC(=O)[C@@]1(Cc2ccc(F)cc2)[C@H]2c3cc(C(=O)N4CCCC4)n(C)c3C[C@H]2CN1C(=O)c1ccccc1 | 0.125 (inactive) | 0.664 | -0.37 | -6.1 (inactive) | -0.0152 (inactive) | 0.504 (inactive)

Reference: PubChem BioAssay
